High-throughput results as filed in PubChem.
Hits are enriched below; roughly 7% of the tested compounds scored in any of these assays.
ADAM10 inh = ADAM10 inhibition, QFRET primary screen; O14672; recombinant ADAM10, EDANS/DABCYL FRET peptide cleavage, 3 h; inhibition, % at 7 µM; 370,000 tested, 0.62% active;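 active = inhibition above a per-campaign cutoff equal to the mean of compounds falling between control-based bounds plus 3 SD, cut at about 20% in these data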;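 also: 0% = DMSO wells while the 100% control is not disclosed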
proKLK7 act = proKLK7 (human) activation, primary screen; P49862; purified proKLK7, EDANS-DABCYL substrate fluorescence; 100% is mature enzyme control, 0% vehicle; activation, % at 7 µM; 370,000 tested, 0.9% active;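 active = activation above the mean of all tested compounds plus 3 SD, computed per campaign excluding outliers beyond control limits, cut at about 13% in these data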
GRIN3A LBD mod = modulators (binders) of human NR3A ligand-binding domain. NR3A LBD differential scanning fluorimetry, Tm shift; 0% = protein alone, 100% = glycine-bound protein. Tm shift relative to glycine control, % at 25 µM. 340,000 tested, 2.5% active;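 active = melting temperature shift of at least 10% of the positive control shift, at one fixed dose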
rCAG binder = molecules binding r(CAG) RNA repeats | inhibition, % at 3 µM | r(CAG) RNA repeat, TO-PRO-1 dye displacement fluorescence | AID 651821 | 370,000 tested, 1.3% active;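 active = inhibition above the plate cutoff, the mean of all test compounds on that plate plus 3 SD, cut at about 35% in these data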;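 also: 0% = DMSO alone and 100% = 100 µM mitoxantrone as full dye displacement; higher means more dye released from RNA so lower well fluorescence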
ADAM17 inh = ADAM17 inhibition, QFRET primary screen. recombinant ADAM17, EDANS/DABCYL FRET peptide cleavage. 370,000 tested, 0.83% active. inhibition, % at 6.95 µM;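 active = inhibition above the mean of compounds lying between control limits plus 3 SD, set per campaign, cut at about 8.5% in these data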;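 also: 0% = DMSO-only wells as the low control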
AHR activator = human AHR activation; P35869; AHR-responsive luciferase reporter cells, luminescence; activation, % at 5 µM; 320,000 tested, 2.5% active; AID 2796; in the data active = activation above about 47%;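 also: 0% = vehicle wells and 100% = reference agonist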
Target sequence (P35869 whole entry, looked up): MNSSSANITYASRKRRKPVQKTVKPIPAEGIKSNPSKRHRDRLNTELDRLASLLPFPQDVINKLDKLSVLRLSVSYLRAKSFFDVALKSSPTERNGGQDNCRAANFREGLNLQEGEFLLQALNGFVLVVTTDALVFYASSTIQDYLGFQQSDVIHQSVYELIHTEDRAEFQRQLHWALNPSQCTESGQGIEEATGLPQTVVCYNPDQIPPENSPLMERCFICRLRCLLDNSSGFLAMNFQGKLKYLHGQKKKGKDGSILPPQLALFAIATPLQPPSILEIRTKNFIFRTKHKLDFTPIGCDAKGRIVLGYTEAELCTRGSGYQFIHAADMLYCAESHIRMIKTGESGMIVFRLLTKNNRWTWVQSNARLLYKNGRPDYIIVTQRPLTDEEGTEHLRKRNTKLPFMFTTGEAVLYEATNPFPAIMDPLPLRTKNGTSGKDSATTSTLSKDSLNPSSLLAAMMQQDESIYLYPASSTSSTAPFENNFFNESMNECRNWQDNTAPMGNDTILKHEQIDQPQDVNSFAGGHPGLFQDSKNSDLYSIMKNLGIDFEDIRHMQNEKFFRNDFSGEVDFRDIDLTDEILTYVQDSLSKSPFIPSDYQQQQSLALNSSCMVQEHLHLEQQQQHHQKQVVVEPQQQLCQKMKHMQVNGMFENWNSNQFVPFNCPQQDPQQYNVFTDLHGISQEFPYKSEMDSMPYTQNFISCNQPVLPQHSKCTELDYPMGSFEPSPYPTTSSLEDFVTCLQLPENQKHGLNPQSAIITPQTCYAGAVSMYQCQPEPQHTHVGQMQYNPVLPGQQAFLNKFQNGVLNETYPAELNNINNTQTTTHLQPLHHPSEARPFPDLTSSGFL
KLK7 act conf = proKLK7 activation, confirmation | shares compounds with proKLK7 act | purified proKLK7, EDANS-DABCYL substrate fluorescence; scaled: vehicle 0, mature enzyme 100 | activation, % at 7 µM | 3,200 tested, 68% active;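 active = activation, as change over the incubation, above the mean of all tested compounds plus 3 SD, cut at about 13% in these data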
EDANS-DABCYL int = optically interferes with EDANS-DABCYL signal, flagging KLK7 hits. shares compounds with proKLK7 act. EDANS-DABCYL substrate fluorescence interference, no enzyme, 4 h; solvent 0%, active enzyme control 100%. activation, % at 7 µM. 3,200 tested, 80% active. AID 686952;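 active = activation above the all-compound mean plus 3 SD, ignoring values outside control-based bounds, cut at about 4.8% in these data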;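 also: value is the 4 h activation minus the activation read at time zero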
* hit, by the source's call.

For CCOC(=O)C1Cc2c([nH]c3ccccc23)C(C)N1 (stereo not given) the results were ADAM10 inh -9, proKLK7 act 1, GRIN3A LBD mod -5, rCAG binder -4, ADAM17 inh -6 and AHR activator 3.
COc1ccc(-n2c(Cc3cccs3)nnc2SCC(=O)Nc2cccc3ccccc23)cc1 was read as ADAM10 inh 10, proKLK7 act 0, rCAG binder 4 and ADAM17 inh 4.
`c1csc(C2C3=C(Nc4ncnn42)c2ccccc2OC3)c1` (stereo not given) gave ADAM10 inh -434, proKLK7 act 17*, GRIN3A LBD mod 0, rCAG binder 2, ADAM17 inh -134, AHR activator 22, KLK7 act conf 34* and EDANS-DABCYL int 31*.
CCc1cc(=O)oc2c3c(cc(OCC(=O)NCCCOC)c12)OC(C)(C)CC3 was read as ADAM10 inh inactive, proKLK7 act 19*, GRIN3A LBD mod 0, rCAG binder -7, ADAM17 inh inactive, AHR activator 18, KLK7 act conf 30* and EDANS-DABCYL int 29*.
CC(C)(C)Cc1c(-c2ccc(Cl)cc2)nc2ccc(Cl)cn12 was read as ADAM10 inh 0, proKLK7 act 1, rCAG binder 2 and ADAM17 inh -3.
Screening O=C(COC(=O)c1ccccc1NCCO)NNC(=O)c1cccs1 returned ADAM10 inh inactive, proKLK7 act 38*, GRIN3A LBD mod 0, rCAG binder 6, ADAM17 inh -479, AHR activator 3, KLK7 act conf 35* and EDANS-DABCYL int 37*.
COc1ccc2c(c1)C(=O)CC(O)(C(F)F)O2 (stereo not given) was read as ADAM10 inh inactive, proKLK7 act 45*, GRIN3A LBD mod 1, rCAG binder 0, ADAM17 inh -223, AHR activator -1, KLK7 act conf 40* and EDANS-DABCYL int 33*.
Screening COC(=O)C1CN(Cc2ccc(C)cc2)CCS(=O)(=O)N1Cc1cn(Cc2ccc(Cl)cc2)nn1 (stereo not given) returned ADAM10 inh 8, proKLK7 act 1, rCAG binder 3 and ADAM17 inh 3.
O=C1c2ccccc2NC2(CCCC2)N1NS(=O)(=O)c1ccccc1 was read as ADAM10 inh -248, proKLK7 act 37*, GRIN3A LBD mod 1, rCAG binder 0, ADAM17 inh -76, AHR activator 3, KLK7 act conf 31* and EDANS-DABCYL int 28*.
Screening COC(=O)c1ccc(N2NC(=O)/C(=C/c3ccc(OC)c(OC)c3)C2=O)cc1 returned ADAM10 inh 11, proKLK7 act 0, GRIN3A LBD mod 4, rCAG binder 26, ADAM17 inh 1 and AHR activator 0.
CC1(C)CC(=O)C=C(Nc2ccccc2NC(=O)c2cc(F)ccc2F)C1 was read as ADAM10 inh -9, proKLK7 act 0, rCAG binder -2 and ADAM17 inh -6.
`CC(=O)Nc1sc(C)c(C)c1C(=O)OCC(=O)Nc1cc(S(=O)(=O)N2CCCCC2)ccc1Cl` gave ADAM10 inh -2, proKLK7 act 0, GRIN3A LBD mod -1, rCAG binder 1, ADAM17 inh -2 and AHR activator 0.
CCn1c2ccccc2c2cc(C=NNC(=O)c3cc(-c4ccc(OC)cc4)n[nH]3)ccc21 was read as ADAM10 inh -187, proKLK7 act 50*, rCAG binder 19, ADAM17 inh -35, KLK7 act conf -13 and EDANS-DABCYL int -32.
COC(=O)c1ccc(-c2nc3ccccc3[nH]2)cc1 was read as ADAM10 inh inactive, proKLK7 act 43*, GRIN3A LBD mod -2, rCAG binder 0, ADAM17 inh inactive, AHR activator 9, KLK7 act conf 79* and EDANS-DABCYL int 73*.
